In PubChem BioAssay (NCI):
Compounds without any hit were thinned out: in the full panel of roughly 79,000, 15% have a hit. A number with no mark means an inactive call. Activity calls are given as the source filed them. No stated cut-off is given here; in the data, active means growth inhibition above about 70%; inactive means the rest.

Columns and labels:
[1] = NCI Yeast Anticancer Drug Screen. Data for the rad50 strain (AID 155);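 further: 0% = growth of vehicle-only cultures of the same strain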; conditions: S. cerevisiae rad50 strain growth inhibition; at 50.0 µM; active compounds read high
Summary of the method: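 Readout: growth inhibition relative to vehicle-treated cultures. Compound exposure was carried out in a genetically defined yeast strain deficient in DNA damage repair.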

[2] = NCI Yeast Anticancer Drug Screen. Data for the mec2-1 strain (AID 157); conditions: S. cerevisiae mec2-1 strain, at 50.0 µM, active compounds read high
Summary of the method: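 mec2-1 yeast strain, carrying an alteration in DNA damage repair or cell cycle control, was exposed to compounds; growth inhibition was measured relative to vehicle-treated controls.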

[3] = NCI Yeast Anticancer Drug Screen. Data for the sgs1 mgt1 strain (AID 161);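 further: 0% = growth of cultures given vehicle only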; conditions: S. cerevisiae sgs1 mgt1 strain, at 50.0 µM, active compounds read high
Summary of the method: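 Percent growth inhibition was derived by comparing compound-exposed mutant yeast with vehicle-exposed cultures. The strain carries alterations in DNA damage repair.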

[4] = NCI Yeast Anticancer Drug Screen. Data for the cln2 rad14 strain (AID 165);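 further: 0% = growth equal to vehicle treated cultures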; conditions: S. cerevisiae cln2 rad14 strain, at 50.0 µM, active compounds read high
Summary of the method: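 Yeast carrying cln2 and rad14 alterations (cell cycle control and DNA damage repair) were exposed to compounds. Growth inhibition was measured against vehicle-treated controls.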

[5] = NCI Yeast Anticancer Drug Screen. Data for the bub3 strain (AID 167); conditions: S. cerevisiae bub3 mutant strain, at 50.0 µM, active compounds read high
Summary of the method: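 Readout: yeast growth inhibition, expressed relative to vehicle-only wells. The test organism is a mutant strain from a panel with lesions in DNA repair or checkpoint genes.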

[6] = NCI Yeast Anticancer Drug Screen. Data for the mlh1 rad18 strain (AID 175); conditions: S. cerevisiae mlh1 rad18 strain growth inhibition; at 50.0 µM; active compounds read high
Summary of the method: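 Growth inhibition of the yeast strain was measured after compound exposure and expressed relative to vehicle-treated controls. The strain carries defined defects in DNA damage repair.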

Structure (SMILES)	growth inhibition [1]	growth inhibition [2]	growth inhibition [3]	growth inhibition [4]	growth inhibition [5]	growth inhibition [6]
O=S(=O)(Nc1ccccc1)c1cc(O)ccc1O	-3.35%	-11.2%	-9.75%	-12.1%	-26.5%	-9.85%
CC(O)c1cc2c(s1)C(=O)c1sccc1C2=O (stereo not given)	90.6% (active)	93.5% (active)	92% (active)	91.2% (active)	91.9% (active)	91.2% (active)
CCOC(=O)c1ccc(=O)n2c1[nH]c1ccccc12	9.05%	-5.65%	-15.5%	-0.45%	-2.75%	-5.45%
CCOC(=O)c1cc(NC(C)=O)c(C)n1C	-5.4%	8.6%	-3.45%	-26.6%	11.1%	16.4%
NCc1ccc(O)c(O)c1	-13.9%	19.9%	15.3%	13%	5.6%	10.1%
CN(C)c1ccc(C2(c3ccc(N(C)C)cc3)OC(=O)c3cc(N(C)C)ccc32)cc1	4.55%	-6.2%	-0.75%	-31.7%	16.4%	33.7%
Clc1nnc(-c2ccccc2)s1	2.3%	2.85%	19.9%	7.85%	8.2%	9.5%
CC(=O)N[C@H](CO)[C@H](O)c1ccc([N+](=O)[O-])cc1	-12.2%	10.1%	9%	-47.6%	16.1%	19.6%
O=S1CCS(=O)CCS(=O)CC1 (stereo not given)	-17.1%	-2.3%	-0.6%	-18.6%	-0.4%	-9.7%
CC(=O)N1CN2C(=O)CCC2c2ccccc21 (stereo not given)	-7.85%	1.4%	-14.2%	9.25%	-21.5%	-48.2%
O=C(O)CC(Cc1ccc2c(c1)OCO2)C(=O)O (stereo not given)	-5.6%	-2.35%	-34.2%	-33.9%	-54.6%	2.55%
O=C(O)C1CCCN1Cc1cc2ccccc2c2ccccc12 (stereo not given)	11.2%	-11.1%	-25.9%	8.6%	-3.3%	26.5%
CC(C)C(=O)OCc1ccccc1	0.95%	-5.7%	-6.75%	-3.9%	-10.8%	-24.9%
S=C(Sc1nc2ccccc2s1)Sc1nc2ccccc2s1	72% (active)	91.1% (active)	95% (active)	85.5% (active)	97.5% (active)	90.7% (active)
O=C1CC[C@@H](S(=O)(=O)c2ccccc2)[C@@H](/C=C/c2ccccc2)O1	-26.8%	-1.75%	7.15%	-12.8%	-10.7%	-6.7%
Cc1ccc(S(=O)(=O)N2CCSCCN(S(=O)(=O)c3ccc(C)cc3)CCN(S(=O)(=O)c3ccc(C)cc3)CC2)cc1	5.7%	-2.7%	0.2%	-19.9%	-18.7%	-18.4%
CCOC(CN(CC)CC)OCC	-6.75%	-27.6%	-5.15%	7.2%	-21.8%	2.15%
CC(=O)OCC(OC(C)=O)C1(O)CCC2C3CCC4=CC(=O)CCC4(C)C3CCC21C (stereo not given)	98.4% (active)	99% (active)	98.5% (active)	97.8% (active)	98.3% (active)	98.3% (active)
COc1cc(O)c(Cc2ccccc2O)c(O)c1C(=O)CCc1ccccc1	-17.4%	-34.5%	-13.5%	-5.65%	-35.9%	-7.9%
Cc1cc2c(c(C(C)(C)C)c1)OC(=O)/C2=C1/C(=O)Oc2c1cc(C)cc2C(C)(C)C	8.3%	-8%	-9.25%	0.85%	2.3%	-12.8%
